Results: the supplement of paper PMC10849652
The full data set covers some 8,800 targets. This sample favours those with a hit. About 0.5% of all pairs of compound and target were hits. Values without a mark were called inactive.

Legend:
Test in all cases: log2 fold change, soluble protein after heating vs DMSO (PISA); higher = thermal stabilisation; K562 lysate, 10 uM; active = over 0.2 and 3.5 SD of the protein, either way, in both replicates (recomputed)
ibrutinib = compound: C=CC(=O)N1CCC[C@@H](n2nc(-c3ccc(Oc4ccccc4)cc3)c3c(N)ncnc32)C1 [ibrutinib]
In short: (§1)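 Following dounce homogenisation of K562 pellets in PBS pH 7.4 with 1 mM MgCl2, crude extract at 1 mg/mL protein was incubated for 30 min with 10 μM compound. Aliquots were then heated for 3 min over 48°C-58°C and pooled, NP-40 was added to 0.5% at 4°C, and soluble protein was recovered as the supernatant at 21,000xg for 90 min. Channel-sum-equalised TMTpro 16plex LC-MS/MS quantified this protein. Each value, from duplicates, is a log-two fold change in thermal stability relative to solvent controls.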

[1] = compound: CC(=O)c1cnc2ccc(-c3cc(Cl)c(O)c(Cl)c3)nc2c1N[C@H]1CC[C@H](CN(C)C)CC1
In short: as §1

ralimetinib = compound: CC(C)(C)Cn1c(N)nc2ccc(-c3[nH]c(C(C)(C)C)nc3-c3ccc(F)cc3)nc21 [ralimetinib]
In short: as §1

[2] = compound: CC(C)(O)CC(=O)NCCn1ccc2ncnc(Nc3ccc(Oc4cccc(C(F)(F)F)c4)c(Cl)c3)c21
In short: as §1

[3] = compound: CC(C)C1=C2N=C(C=C(N2N=C1)NCC3=CC=CC=C3)NCCCCCCN
In short: as §1

[4] = compound: CC1=C(C(CC(=O)N1)C2=CC=C(C=C2)C(F)(F)F)C(=O)NC3=C(C=C4C(=C3)C=NN4)F
In short: as §1

[5] = compound: CC1=C(C2=C(C=C1)C(=O)C3=CC=CC=C3N2CCCN)C
In short: as §1

[6] = compound: CC1=C(C=C(C=C1)NC(=O)C2=CC(=CC=C2)C(C)(C)C#N)NC3=CC4=C(C=C3)N=CN(C4=O)C
In short: as §1

[7] = compound: CC1=C(C=C(C=C1)NC(=O)C2=CC(=CC=C2)N(C)C)NC(=O)C3=CC=C(C=C3)O
In short: as §1

[8] = compound: CC1=CC=C(C=C1)SC2=C3C=C(SC3=CN=C2)C(=O)N
In short: as §1

vemurafenib = compound: CCCS(=O)(=O)Nc1ccc(F)c(C(=O)c2c[nH]c3ncc(-c4ccc(Cl)cc4)cc23)c1F [vemurafenib]
In short: as §1

[9] = compound: CCCS(=O)(=O)Nc1ccc(F)c(C(=O)c2c[nH]c3ncc(Cl)cc23)c1F
In short: as §1

barasertib = compound: CCN(CCCOc1ccc2c(Nc3cc(CC(=O)Nc4cccc(F)c4)[nH]n3)ncnc2c1)CCOP(=O)(O)O [barasertib]
In short: as §1

[10] = compound: CC[C@@H]1C(=O)N(C)c2cnc(Nc3ccc(C(=O)NC4CCN(C)CC4)cc3OC)nc2N1C1CCCC1
In short: as §1

volasertib = compound: CC[C@@H]1C(=O)N(C)c2cnc(Nc3ccc(C(=O)N[C@H]4CC[C@H](N5CCN(CC6CC6)CC5)CC4)cc3OC)nc2N1C(C)C [volasertib]
In short: as §1

[11] = compound: CCn1c(C(=O)N(C2CC2)C2CC2)cc2c3c(ncn3C)c(Nc3cc(C)n(C)n3)nc21
In short: as §1

[12] = compound: CCn1cc(-c2ccnc3[nH]c(-c4cccc(CN(C)C)c4)cc23)c(-c2ccc(NC(=O)N(C)C)cc2)n1
In short: as §1

[13] = compound: CN1CCC(CNc2ccc3ncc(-c4cccc(OC(F)(F)F)c4)n3n2)CC1
In short: as §1

saracatinib = compound: CN1CCN(CCOc2cc(OC3CCOCC3)c3c(Nc4c(Cl)ccc5c4OCO5)ncnc3c2)CC1 [saracatinib]
In short: as §1

sotrastaurin = compound: CN1CCN(c2nc(C3=C(c4c[nH]c5ccccc45)C(=O)NC3=O)c3ccccc3n2)CC1 [sotrastaurin]
In short: as §1

Chain of UniProt P53778 (P53778 whole entry, looked up): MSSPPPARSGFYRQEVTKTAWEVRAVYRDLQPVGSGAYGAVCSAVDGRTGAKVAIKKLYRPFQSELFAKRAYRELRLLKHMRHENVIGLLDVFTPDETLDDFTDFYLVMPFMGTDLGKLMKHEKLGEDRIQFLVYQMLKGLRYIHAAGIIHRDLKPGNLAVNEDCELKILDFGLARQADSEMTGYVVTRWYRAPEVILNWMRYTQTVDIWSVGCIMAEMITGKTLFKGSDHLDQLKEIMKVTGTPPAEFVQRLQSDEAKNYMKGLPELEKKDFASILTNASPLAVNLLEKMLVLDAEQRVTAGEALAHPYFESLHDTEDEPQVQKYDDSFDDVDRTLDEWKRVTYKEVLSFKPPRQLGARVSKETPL
Chain of UniProt Q15013 (Q15013 whole entry, looked up): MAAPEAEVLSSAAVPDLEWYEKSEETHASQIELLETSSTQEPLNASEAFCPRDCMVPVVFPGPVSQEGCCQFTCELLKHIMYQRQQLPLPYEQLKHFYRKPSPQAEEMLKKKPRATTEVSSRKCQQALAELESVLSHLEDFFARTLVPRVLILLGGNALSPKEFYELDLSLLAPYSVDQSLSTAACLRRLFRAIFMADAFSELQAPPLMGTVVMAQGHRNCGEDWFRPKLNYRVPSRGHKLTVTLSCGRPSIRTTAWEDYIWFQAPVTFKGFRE
Chain of UniProt Q8N3R9 (Q8N3R9 whole entry, looked up): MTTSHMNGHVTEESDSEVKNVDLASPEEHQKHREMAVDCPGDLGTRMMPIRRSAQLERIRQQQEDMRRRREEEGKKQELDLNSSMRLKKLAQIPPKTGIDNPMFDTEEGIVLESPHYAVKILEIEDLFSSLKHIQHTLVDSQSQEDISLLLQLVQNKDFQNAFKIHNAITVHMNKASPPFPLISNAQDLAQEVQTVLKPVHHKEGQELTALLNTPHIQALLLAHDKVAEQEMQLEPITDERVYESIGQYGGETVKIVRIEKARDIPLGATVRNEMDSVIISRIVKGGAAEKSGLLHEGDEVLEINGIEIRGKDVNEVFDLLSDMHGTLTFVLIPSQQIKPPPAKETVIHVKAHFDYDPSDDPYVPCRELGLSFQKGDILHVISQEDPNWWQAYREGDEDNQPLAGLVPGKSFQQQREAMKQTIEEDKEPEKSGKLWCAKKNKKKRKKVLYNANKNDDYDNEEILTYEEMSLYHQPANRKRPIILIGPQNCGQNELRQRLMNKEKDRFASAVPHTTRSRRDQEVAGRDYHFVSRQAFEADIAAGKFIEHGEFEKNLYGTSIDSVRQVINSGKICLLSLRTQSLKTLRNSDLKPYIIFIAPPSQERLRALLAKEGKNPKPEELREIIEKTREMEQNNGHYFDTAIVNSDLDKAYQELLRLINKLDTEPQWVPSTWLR
Chain of UniProt Q14703 (Q14703 whole entry, looked up): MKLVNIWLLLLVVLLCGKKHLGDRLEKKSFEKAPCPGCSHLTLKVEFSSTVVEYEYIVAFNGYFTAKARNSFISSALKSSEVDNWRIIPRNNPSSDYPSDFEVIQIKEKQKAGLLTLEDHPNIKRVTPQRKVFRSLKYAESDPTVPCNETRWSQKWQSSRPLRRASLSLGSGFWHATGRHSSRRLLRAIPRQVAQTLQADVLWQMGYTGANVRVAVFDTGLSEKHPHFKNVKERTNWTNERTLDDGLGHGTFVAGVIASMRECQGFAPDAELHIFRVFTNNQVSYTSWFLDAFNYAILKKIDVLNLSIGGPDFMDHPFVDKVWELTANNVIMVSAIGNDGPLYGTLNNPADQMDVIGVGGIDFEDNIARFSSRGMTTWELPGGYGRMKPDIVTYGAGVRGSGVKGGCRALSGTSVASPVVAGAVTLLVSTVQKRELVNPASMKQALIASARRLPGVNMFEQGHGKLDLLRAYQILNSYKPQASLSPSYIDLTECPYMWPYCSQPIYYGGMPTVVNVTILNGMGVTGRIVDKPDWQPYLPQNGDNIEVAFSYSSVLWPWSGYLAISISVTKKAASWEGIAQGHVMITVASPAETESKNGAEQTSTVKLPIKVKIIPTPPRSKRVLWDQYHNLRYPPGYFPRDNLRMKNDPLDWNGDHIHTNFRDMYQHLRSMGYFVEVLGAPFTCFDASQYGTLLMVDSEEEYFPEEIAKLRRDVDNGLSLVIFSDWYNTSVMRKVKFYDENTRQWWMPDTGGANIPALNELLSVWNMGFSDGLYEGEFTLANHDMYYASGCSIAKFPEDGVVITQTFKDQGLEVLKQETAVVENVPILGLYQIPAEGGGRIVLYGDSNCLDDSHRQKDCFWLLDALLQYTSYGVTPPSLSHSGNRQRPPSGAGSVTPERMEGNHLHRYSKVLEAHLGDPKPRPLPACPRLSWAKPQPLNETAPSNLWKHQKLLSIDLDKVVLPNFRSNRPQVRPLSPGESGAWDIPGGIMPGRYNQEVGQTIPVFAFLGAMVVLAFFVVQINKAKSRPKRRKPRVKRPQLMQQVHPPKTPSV
Chain of UniProt Q53G59 (Q53G59 whole entry, looked up): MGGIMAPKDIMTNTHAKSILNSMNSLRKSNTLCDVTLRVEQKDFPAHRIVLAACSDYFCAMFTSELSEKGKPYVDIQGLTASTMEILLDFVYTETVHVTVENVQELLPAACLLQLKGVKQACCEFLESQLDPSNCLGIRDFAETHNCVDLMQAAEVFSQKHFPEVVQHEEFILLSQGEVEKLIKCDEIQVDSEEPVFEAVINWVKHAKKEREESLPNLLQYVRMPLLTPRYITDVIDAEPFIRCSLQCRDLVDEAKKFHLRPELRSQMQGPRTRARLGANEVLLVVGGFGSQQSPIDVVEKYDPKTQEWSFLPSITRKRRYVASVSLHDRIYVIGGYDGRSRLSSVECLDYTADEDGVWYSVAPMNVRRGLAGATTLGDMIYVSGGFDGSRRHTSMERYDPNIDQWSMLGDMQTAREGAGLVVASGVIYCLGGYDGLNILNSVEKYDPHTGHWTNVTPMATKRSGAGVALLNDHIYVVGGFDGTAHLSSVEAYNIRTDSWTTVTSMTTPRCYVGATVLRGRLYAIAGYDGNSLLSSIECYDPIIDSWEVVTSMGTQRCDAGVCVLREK
Chain of UniProt Q6ZRQ5 (Q6ZRQ5 whole entry, looked up): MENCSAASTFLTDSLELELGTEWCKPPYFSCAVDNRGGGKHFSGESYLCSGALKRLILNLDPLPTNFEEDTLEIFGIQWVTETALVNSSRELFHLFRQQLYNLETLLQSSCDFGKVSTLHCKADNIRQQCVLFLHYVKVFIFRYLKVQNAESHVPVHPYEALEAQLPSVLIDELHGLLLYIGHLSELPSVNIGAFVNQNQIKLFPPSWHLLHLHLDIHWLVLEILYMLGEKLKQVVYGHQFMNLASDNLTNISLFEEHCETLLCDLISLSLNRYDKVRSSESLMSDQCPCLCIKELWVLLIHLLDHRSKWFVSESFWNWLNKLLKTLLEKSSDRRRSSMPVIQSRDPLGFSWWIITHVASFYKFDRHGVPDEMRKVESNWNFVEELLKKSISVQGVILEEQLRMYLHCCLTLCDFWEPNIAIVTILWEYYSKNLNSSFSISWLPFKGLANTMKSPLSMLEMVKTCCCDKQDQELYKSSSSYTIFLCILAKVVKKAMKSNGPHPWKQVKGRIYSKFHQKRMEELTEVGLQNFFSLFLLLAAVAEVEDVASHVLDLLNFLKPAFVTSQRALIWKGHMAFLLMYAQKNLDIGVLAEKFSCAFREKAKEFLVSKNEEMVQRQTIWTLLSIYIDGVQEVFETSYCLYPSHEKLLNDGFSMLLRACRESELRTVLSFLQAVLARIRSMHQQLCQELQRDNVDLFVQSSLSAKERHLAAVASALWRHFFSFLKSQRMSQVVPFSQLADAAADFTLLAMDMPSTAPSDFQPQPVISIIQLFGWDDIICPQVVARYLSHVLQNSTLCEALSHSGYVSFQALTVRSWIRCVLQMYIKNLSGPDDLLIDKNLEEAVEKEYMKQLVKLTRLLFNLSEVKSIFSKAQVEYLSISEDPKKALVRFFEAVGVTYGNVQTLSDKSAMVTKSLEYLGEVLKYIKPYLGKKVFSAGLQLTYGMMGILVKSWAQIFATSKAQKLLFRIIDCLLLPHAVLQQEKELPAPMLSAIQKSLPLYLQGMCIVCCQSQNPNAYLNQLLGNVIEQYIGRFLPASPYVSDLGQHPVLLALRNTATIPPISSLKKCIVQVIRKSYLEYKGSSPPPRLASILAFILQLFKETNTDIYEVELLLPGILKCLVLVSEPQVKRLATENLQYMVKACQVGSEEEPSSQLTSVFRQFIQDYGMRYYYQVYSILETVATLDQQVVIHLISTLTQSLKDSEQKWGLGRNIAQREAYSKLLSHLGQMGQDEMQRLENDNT
Chain of UniProt Q8NE86 (Q8NE86 whole entry, looked up): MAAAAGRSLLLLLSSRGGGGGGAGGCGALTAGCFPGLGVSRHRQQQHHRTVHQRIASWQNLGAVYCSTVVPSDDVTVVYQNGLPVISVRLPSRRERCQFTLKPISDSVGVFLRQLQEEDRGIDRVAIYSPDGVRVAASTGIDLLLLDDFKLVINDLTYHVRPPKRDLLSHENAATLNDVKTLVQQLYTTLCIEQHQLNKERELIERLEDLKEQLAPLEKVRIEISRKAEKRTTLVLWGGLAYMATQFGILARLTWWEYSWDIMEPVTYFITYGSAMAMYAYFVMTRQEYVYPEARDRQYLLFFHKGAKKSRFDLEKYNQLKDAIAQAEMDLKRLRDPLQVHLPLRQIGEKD

Target	log2 fold change (ibrutinib)	log2 fold change [1]	log2 fold change (ralimetinib)	log2 fold change [2]	log2 fold change [3]	log2 fold change [4]	log2 fold change [5]	log2 fold change [6]	log2 fold change [7]	log2 fold change [8]	log2 fold change (vemurafenib)	log2 fold change [9]	log2 fold change (barasertib)	log2 fold change [10]	log2 fold change (volasertib)	log2 fold change [11]	log2 fold change [12]	log2 fold change [13]	log2 fold change (saracatinib)	log2 fold change (sotrastaurin)
MCU (UniProt Q8NE86)	-0.05	0.04	0.086	-0.021	-0.055	0.014	0.02	0.034	0.014	-0.023	0.011	0.017	0.077	-0.085	-0.033	-0.049	-0.062	-0.099	0.04	0.017
KLC2 (UniProt Q9H0B6)	0.021	0.01	0.003	0.008	-0.001	-0.045	-0.036	0.012	0.016	-0.012	0.066	0.042	0.042	-0.043	-0.074	-0.009	-0.015	-0.069	0.008	-0.016
MAD2L1BP isoform 3 (UniProt Q15013)	-0.016	-0.099	0.038	0.015	-0.037	0.107	-0.054	0.005	-0.011	-0.05	0.003	0.009	0.054	-0.076	-0.042	0.022	0	0.03	0.021	0.01
KLHL12 isoform 2 (UniProt Q53G59)	0.156	0.067	0.123	-0.032	0.073	0.026	-0.041	-0.066	0	0.007	0.038	0.061	-0.413 (active)		-0.045	0.118			0.064	-0.045
MBTPS1 (UniProt Q14703)	-0.243		0.056	-0.045	-0.029		-0.041	0.008	0.048		0.247		0.199	0.034		0.003	0.211	-0.185	-0.031	-0.014
MMS22L (UniProt Q6ZRQ5)	-0.025	0.049			-0.085	0.007	-0.042	-0.049		0.007	-0.044	0.013	0.083	-0.182	-0.119		0.077	-0.083	0.092	0.012
MPP5 (UniProt Q8N3R9)	0		0.019	-0.063	-0.079	-0.082	-0.067	0.017	0.014		-0.029		-0.058	-0.011		0.042	-0.084	-0.038	-0.04	-0.006
MAPK12 (UniProt P53778)	0.049		-0.001	-0.029	-0.027	0.074	0.08	0.002	-0.012		0.084		-0.033	0.105		-0.029	0.974 (active)	-0.169	0.023	
MEGF8 (UniProt Q7Z7M0)	0		-0.019	-0.124	-0.057		0.091	0.079	0.154				0.049	0.076		-0.048	0.124	0.028	0.283	-0.003
